Mito fusion act: blocks mitochondrial division or promotes mitochondrial fusion. hit rate 0.23% among 320,000. Potency, µM (series often up to 46.1 µM), for the others: top-dose growth rescue (activation), most hits filed as activators. S. cerevisiae fusion-defective mutant growth rescue, CellTiterGlo 48 h; also: % of control where 0% means no effect; nearly all actives have a fitted effect of over 45% in size
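Growth-rescue viability read-out: after 48 h at the non-permissive 37C in glycerol/ethanol YPEG, yeast mitochondrial fusion mutants are measured by CellTiterGlo luminescence; compounds (23 nl pinned per well) restoring growth score as division inhibitors or fusion activators.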
BRCA1 expr act: activators of BRCA1 expression; MCF7-BRCA1-FFLuc reporter, luminescence, 48 h; response scale: scaled: vehicle 0%, 10 µM genistein 100%; Potency, µM (doses to about 46.1 µM), for the others: at the top dose activation, most hits filed as activators; AID 624202; hit rate 1.1% among 380,000; also: nearly all actives have a fitted effect of over 80% in size
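Cells: MCF7-BRCA1-FFLuc, 2000/well. Exposure: 48 h, 37 °C, 5% CO2. Read: luminescence, 15 min post-substrate. Controls: genistein 10 microM (maximal activation), DMSO (neutral).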
ERG-DNA inh: inhibitors of human ERG Ets domain-DNA interaction; P11308; fluorescence polarization, His-ERG Ets domain / labelled DNA; Potency, µM (highest dose often 76.9 µM), without a hit: at the top dose FP activity, negative = inhibition, actives largely listed as inhibitors; hit rate 0.028% among 370,000; AID 624246; active = well fitted inhibition curve with a large enough effect in the polarisation, with a control signal flat; inconclusive = small, poorly fitted or top-dose-only effect, or effect the other way, or a change in a side signal; inactive = no such curve, though single readings can be large or run the other way; the % refers to the polarisation;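 also: polarization taken with two DNA probes labelled with fluorescein and Texas red; % of control where 0% means no effect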
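His-tagged ERG Ets domain (1 uM in the protein solution; 300mM KCl, 50mM Tris-HCl, 1mM EDTA, 1mM DTT, pH 7.5) received compound, then a probe mix of 5 nM fluorescein-DNA and 100nM Texas-615-DNA. Fluorescence polarization was read for both dyes.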
B2AR arrestin: recruits beta-arrestin to the human beta2-adrenergic receptor | P07550 | beta-arrestin recruitment to beta2AR, cell-based reporter | Potency, µM (doses to about 46.1 µM), for inactives: at the highest dose activation, most hits filed as activators | hit rate 0.02% among 330,000 | AID 492947;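 also: 0% = DMSO controls and full agonism = EC100 isoproterenol or metaproterenol; nearly all actives have a fitted effect of over 65% in size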
Target sequence (P07550 whole entry, looked up): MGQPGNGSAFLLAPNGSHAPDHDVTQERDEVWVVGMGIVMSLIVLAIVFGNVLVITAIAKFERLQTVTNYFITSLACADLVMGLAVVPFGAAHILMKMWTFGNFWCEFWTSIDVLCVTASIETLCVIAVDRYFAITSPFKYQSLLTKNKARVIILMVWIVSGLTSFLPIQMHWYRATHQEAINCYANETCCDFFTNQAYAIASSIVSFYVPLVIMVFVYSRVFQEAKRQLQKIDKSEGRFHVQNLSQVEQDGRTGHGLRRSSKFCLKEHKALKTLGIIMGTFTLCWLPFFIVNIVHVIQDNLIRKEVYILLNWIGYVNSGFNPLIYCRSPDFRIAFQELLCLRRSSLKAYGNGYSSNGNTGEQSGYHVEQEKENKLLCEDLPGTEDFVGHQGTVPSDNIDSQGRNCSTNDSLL
* = called active by the depositor; ? = inconclusive; . = no result shown; ! = not confirmed by another sample. This is a sample that favours compounds with a hit; in the whole collection about 1.2% have one here. Unless noted, calls follow the shape of the dose curve; as a rule, active = well fitted curve in the direction sought with a large enough effect; inconclusive = small, poorly fitted or top-dose-only effect, or another doubt; inactive = no such curve, though single readings can be large; an effect the other way counts as inactive or inconclusive. Potency is read from the fitted curve at half-maximal effect.

SMILES	Mito fusion act	BRCA1 expr act	ERG-DNA inh	B2AR arrestin
COc1ccc(CCn2c(=S)[nH]c(=O)c3cccnc32)cc1OC	.	14.5%	.	.
Cc1cc(-n2ccnc(NCCc3ccc(S(N)(=O)=O)cc3)c2=O)ccc1Br	.	-8.6%	-0.2%	.
CCOC(=O)C1=NN(c2ccc(Cl)cc2)C(=O)C1	-14.1%	3.98µM*	13.0%	-0.2%
CCN(CC)CCOC(=O)c1ccc(NC(=O)c2nn(-c3ccc(C)cc3)c(=O)c3c2c2ccccc2n3C)cc1	.	.	10.4%	.
CCOC(=O)C1=C(C)NC(C)=C(C(=O)OCC)C1c1ccc(O)cc1	-1.4%	-39.7%	10.7%	0.0%
CC(C)(C)c1ccc(NC(=O)C2CCCN(c3cnccn3)C2)cc1 (stereo not drawn)	12.6µM*	6.8%	-3.9%	0.2%
Cc1cccc(N2CCN(C(=O)CCn3c(=O)c4cccn4c4cccnc43)CC2)c1C	.	.	-1.0%	.
Cn1ccs/c1=N\C(=O)Nc1cccc(Cl)c1	4.2%	3.55µM*	-7.8%	-0.9%
COc1ccccc1NC(=O)c1ccc(NC(=O)C2CC2C)cc1 (stereo not drawn)	.	29.7%	-4.7%	0.1%
Cc1cccc(CNC(=O)c2ccc3nc(Cc4ccccc4F)oc3c2)n1	0.8%	12.6µM*	7.5%	-0.8%
CCOc1ccc(C(c2c(O)cc(C)n(CCOC)c2=O)N2CCN(c3ccc(F)cc3)CC2)cc1 (stereo not drawn)	.	.	5.5%	.
Cc1c(Cl)cccc1NC(=O)CSc1cc(-c2ccccc2)ncn1	.	.	1.6%	.
CC(=O)Oc1ccc(C(=O)Nc2ccc(C3(C#N)CCCC3)cc2)cc1	5.3%	10µM*	-15.6%	0.4%
Cc1ccc(-c2nc3ccccn3c2Nc2ccccc2C)s1	.	-27.0%	-3.3%	.
O=C(C[n+]1ccccc1Br)c1ccc(Cl)cc1	.	2.7%	.	.
C[C@@H](CN1CCC(Cc2ccccc2)CC1)[C@@H](O)c1ccc(O)cc1	23.1µM*!	0.0%	-1.3%	-0.5%
CCCCn1nc(NC(=O)CCC)c2cc3cc(OC)ccc3nc21	-2.5%	12.6µM*	2.7%	0.0%
COc1cc2c(cc1OC)C(c1ccc(F)cc1)N(c1cccc(C#N)c1)C(=O)C2 (stereo not drawn)	.	.	0.7%	.
Cc1ccc(NC(=O)CCNS(=O)(=O)c2cccs2)cc1F	-5.4%	16.7%	-15.6%	-1.1%
CCc1ccccc1NC(=O)c1ccc(-c2csc(C)n2)cc1	1.1%	3.55µM*	-2.9%	0.4%
CC(C)c1ccc(NC(=O)COc2ccccc2)cc1	-4.4%	?	-1.4%	0.2%
CCN(Cc1ccccc1)C(=O)Cn1c(=O)oc2cc(S(=O)(=O)N3CCCCCC3)ccc21	.	.	1.9%	.
CCOCC(=O)Nc1c(C(=O)Nc2ccc3c(c2)OCCO3)oc2ccccc12	6.3%	2µM*	2.2%	0.3%
Cc1cc(NC(=O)c2cccc(Cl)c2)n[nH]1	9.7%	3.98µM*	0.9%	-0.1%
O=C(Nc1cccc(-c2ccc(N3CCOCC3)nn2)c1)c1cccc(Cl)c1	.	7.08µM*	.	.
SMILES	Mito fusion act	BRCA1 expr act	ERG-DNA inh	B2AR arrestin
COc1ccc(-c2coc3cc(O[C@@H]4O[C@H](CO)[C@@H](O)[C@H](O)[C@H]4O)c(OC)cc3c2=O)cc1	.	11.2µM*	6.8%	0.1%
O=c1[nH][nH]c(=O)c2c(NS(=O)(=O)c3ccccc3)cccc12	6.0%	12.6µM*	-0.1%	0.1%
CC(=O)N1CCN(/[N+]([O-])=N/Oc2ccc([N+](=O)[O-])cc2[N+](=O)[O-])CC1	.	-32.1%	.	.
O=C1NC(=O)/C(=C/c2ccc3nccnc3c2)S1	9.2µM*	.	.	.
Oc1ccc(Cl)cc1C1=Nc2ccccc2N=C(c2cccc(Br)c2)C1	.	.	10.6%	.
COc1ccccc1N1CCN(C(=O)C2CCN(S(=O)(=O)c3cnc[nH]3)CC2)CC1	.	.	-1.8%	.
COc1ccc(/C=N/Nc2ccccn2)c(OC)c1OC	-6.2%	11.2µM*	1.4%	0.3%
CCN(CC)C(=O)CCCSc1nnc(Nc2ccccc2F)s1	-2.7%	4.47µM*	-3.1%	0.4%
O=C(Nc1nc2c(s1)CCCC2)c1cccs1	0.1%	?	-5.3%	-1.2%
COc1ccc(/C=N/Nc2snc(SC)c2C#N)cc1OC	-0.2%	11.3%	1.2%	-0.6%
Cc1ccc(Nc2ncnc3nc[nH]c23)cc1	.	11.2µM*	.	.
COc1ccccc1-c1nn2c(-c3ccco3)nnc2s1	3.0%	7.94µM*	6.8%	0.2%
CCOc1ccc(-c2cn(-c3ccc(OC)cc3)c(SCC(=O)Nc3ccccc3Cl)n2)cc1	.	.	2.7%	.

Screening results from PubChem BioAssay.
